# PubChem BioAssay AID743398 (Broad Institute, 2014)
# Hit rate of the full screen: of about 300,000 compounds, about 3,600 (1.2%) were called active. Rule as the data show it: active = activation above about 30% (passing the limit was not always enough); inconclusive = no clear call, values can overlap the other calls. Shown is part of a subset that was picked to be rich in actives.
# Assay: activation of beta-catenin signaling reporter – cell-based, plate reader, single point, primary screen (AID 743398);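 also: 0% = neutral control wells and 100% = positive control wells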
# Details: Wnt/beta-catenin reporter cell assay, activator, at 9.35 µM, hits give high values
row,Structure (SMILES),activation
1,c1ccc(C(=NNc2nc3ccccc3s2)c2ccccn2)cc1,5.23% (inactive)
2,COC(=O)c1ccc(SCc2ccccc2)nc1,51.6% (active)
3,CC(=O)Nc1ccc(C(=O)NNC(=O)CCCCC(=O)NNC(=O)c2ccc(NC(C)=O)cc2)cc1,1.15% (inactive)
4,Cc1ccc(C(=O)CSc2ccccc2C(=O)O)cc1,31.9% (active)
5,Nc1ncnc2c1ncn2[C@@H]1O[C@H](C(=O)N[C@@H](CCc2ccccc2)C(=O)NCC(=O)N2CCOCC2)[C@@H](O)[C@H]1O,-8.65% (inactive)
6,Cc1cccc(N2O[C@H]3C=CC2CCCC3)n1,-7.04% (inactive)
7,Cc1[nH]n(C)c(=O)c1C(=O)c1c(-c2c(Cl)cccc2Cl)noc1C,4.17% (inactive)
8,CC(C)Cc1cc(C(=O)Nc2cc(Br)ccc2O)no1,44.3% (active)
9,CSCCC(c1nnnn1Cc1ccccc1)N1CCN(C/C=C/c2ccccc2)CC1 (configuration not stated),-2.2% (inactive)
10,Cc1ccc(-c2cn(S(=O)(=O)c3cccc([N+](=O)[O-])c3)nc2N)cc1,-0.55% (inactive)
11,CC(=O)C1=C(C)N(Cc2ccc(Cl)cc2)C(=S)NC1c1ccc(F)cc1 (configuration not stated),-10% (inactive)
12,Cc1ccc(C(O)c2ncc(-c3ccccc3F)[nH]2)cc1F (configuration not stated),-2% (inactive)
13,O=C(Nc1ccccc1F)c1ccc2c(c1)OCO2,44% (active)
14,CC[C@H](NC(=O)[C@H](Cc1ccccc1)NC(=O)[C@H]1O[C@@H](n2cnc3c(=O)[nH]c(N)nc32)[C@H](O)[C@@H]1O)c1ccccc1,-0.864% (inactive)
15,CSCCC(NC(=O)COc1ccccc1)C(=O)N1CCN(c2cccc(C(F)(F)F)c2)CC1 (configuration not stated),-3.61% (inactive)
16,O=[N+]([O-])c1cc(C(F)(F)F)ccc1NN=C1CCCC1,6.33% (inactive)
17,CCCNC(=O)C1(C)CCCN(Cc2cccc(C(F)(F)F)c2)C1 (configuration not stated),-4.42% (inactive)
18,CCOC(=O)[C@]12CCCC=C1N(CCC1=CCCCC1)C(=O)[C@H](CC(=O)NCCCCc1ccccc1)C2,-3.03% (inactive)
19,Cn1c(=NC(=O)C2CC2)sc2cc(F)cc(F)c21,7.6% (inactive)
20,COc1cccc(C(=O)Nc2ccc(N3CCN(C(=O)c4ccco4)CC3)cc2)c1,-1.7% (inactive)
21,Cc1nc(NC(=O)C(C)(C)C)sc1[N+](=O)[O-],-2.63% (inactive)
22,CCCn1c(CCNc2nc(-c3ccc(OC)cc3)cs2)nc2ccccc21,1.69% (inactive)

row,Structure (SMILES),activation
1,CCCn1c(N)c(C(=O)CSc2nnc(Cc3cccs3)n2C2CC2)c(=O)[nH]c1=O,0.611% (inactive)
2,O=C(NC1CCCCC1)C(c1cc2ccccc2o1)n1c(=O)c(-c2ccco2)nc2ccccc21 (configuration not stated),2.44% (inactive)
3,CC1=C(C(=O)N2CCOCC2)CC(CC(=O)NCC2CCCCC2)C(=O)N1Cc1ccc(F)cc1 (configuration not stated),-1.2% (inactive)
4,CC12CCC(=O)C=C1CCC1C2C(O)CC2(C)C1CCC2(O)C(O)CO (configuration not stated),3.61% (inactive)
5,Cc1ccc(NC(=O)N2c3ccccc3SC2c2ccco2)c(C)c1 (configuration not stated),4.58% (inactive)
6,O=C1c2ccccc2NC(c2ccccc2O)N1NS(=O)(=O)c1ccccc1 (configuration not stated),-0.668% (inactive)
7,NS(=O)(=O)c1cccc(NC(=O)CN2CCCc3ccccc32)c1,-1.12% (inactive)
8,COc1cccc(CNc2nc3cc(-c4csc5ccccc45)sc3c(=O)n2C)c1,-2.71% (inactive)
9,Cc1ccc(S(=O)(=O)N2CCN(C(=O)Cn3c(=O)cnc4ccccc43)CC2)c(C)c1,68.6% (active)
10,O=C(CSc1ccc([N+](=O)[O-])cn1)Nc1ccc(N2CCOCC2)cc1,34.8% (active)
11,Nc1nc2c(ncn2[C@@H]2O[C@H](C(=O)N[C@@H](Cc3ccccc3)C(=O)NCc3ccccc3)[C@@H](O)[C@H]2O)c(=O)[nH]1,1.27% (inactive)
12,CC(C)CNc1cccc2c1S(=O)(=O)N[C@H](C)CO2,-4.07% (inactive)
13,Cc1ccc(S(=O)(=O)N2[C@@H](Cc3ccccc3)CO[C@H]2CC(=O)OCc2ccccc2)cc1,-1.94% (inactive)
14,CCOC(=O)C1=CC[C@@H](c2ccncc2)N(S(=O)(=O)c2ccc(C)cc2)C1,-0.651% (inactive)
15,Cc1ccc(C)c(CN2CCC(CNC(=O)C3CCCN(c4ncnc5c4nc4n5CCCCC4)C3)CC2)c1 (configuration not stated),2.22% (inactive)
16,Brc1ccc(COCCc2cn(Cc3ccccc3)c3ccccc23)cc1,11.3% (inactive)
17,C[C@H](CO)N1C[C@H](C)[C@@H](CN(C)C(=O)Nc2ccccc2F)OCc2cn(nn2)CCCC1=O,-2.87% (inactive)
18,Cc1ccn(-c2cccc(-n3ccc(C)n3)n2)n1,57.6% (active)
19,Cc1cc(Cl)ccc1C(=O)C1CCCN(C(=O)c2ccc3c(c2)OCO3)C1 (configuration not stated),-2.01% (inactive)
20,O=C(NS(=O)(=O)c1cccs1)[C@H]1O[C@@H](n2ccc(=O)[nH]c2=O)[C@H](O)[C@@H]1O,-2.42% (inactive)
21,O=C(Nc1ccc(F)cc1)c1cc2c(s1)CCCC2,53% (active)
22,O=C(C(=O)N1CCC(c2ccccc2)CC1)c1ccccc1,-2.25% (inactive)

row,Structure (SMILES),activation
1,Cc1c(C(=O)N2CCCc3ccccc32)sc2nc(-c3ccccc3)cn12,51.4% (active)
2,CCOc1cccc2cc(C(=O)OCC(=O)Nc3c(C)cccc3CC)c(=O)oc12,8.56% (inactive)
3,O=C(Oc1ccc(-c2nc(-c3ccccn3)no2)cc1)c1ccccc1,1.55% (inactive)
4,C[C@H](NC(=O)[C@@H]1CCCN1C(=O)[C@@H]1CCCN1C(=O)c1ccccc1)c1ccccc1,-3.41% (inactive)
5,Cc1[nH]c2ccccc2c1CC(=O)Nc1ccc(Nc2cccnc2)c(-c2cccc(Cl)c2)c1,-2.14% (inactive)
6,CO/N=C/CC(=O)c1ccc(OC)cc1,61.5% (active)
7,CCCCOCCCNC(=O)C[C@@H]1C[C@@]2(C(=O)OCC)CCCC=C2N(CCC2=CCCCC2)C1=O,-4.42% (inactive)
8,Cc1ccccc1N(C(=O)CNC(=O)c1cccs1)C(C(=O)NC1CCCC1)c1ccncc1 (configuration not stated),-0.349% (inactive)
9,CN(C)C(=O)c1cccc(-c2cnc3sc(NCc4ccc5c(c4)OCO5)nn23)c1,-6.39% (inactive)
10,C=CCn1nc(C(=O)OCC)cc1-c1sc(NC(=O)c2ccccc2)nc1C,-1.67% (inactive)
11,CCCc1cc(=O)n2[nH]c(C)c(-c3ccc(Cl)cc3)c2n1,-2.59% (inactive)
12,O=C(c1ccc(F)cc1)n1cc(C(=S)N2CCOCC2)c2ccccc21,-0.566% (inactive)
13,COc1ccccc1N1CCN(C(=O)Cn2nnc(-c3cccs3)n2)CC1,-9.59% (inactive)
14,Fc1ccccc1-c1cc2cc3c(cc2cn1)OCO3,40.7% (active)
15,CCOC(=O)N(C)c1c(CC)nc2c(OCc3ccccc3C(=O)OC)cccn12,4.08% (inactive)
16,c1cc(-c2ccc3[nH]ccc3c2)n2ccnc2c1,3.12% (inactive)
17,O=C(/C=C/c1cnc2ccccc2n1)NC1CCCCCC1,49.2% (active)
18,CCCNC(=O)C1(C)CCN(Cc2csc(-c3ccc(Cl)cc3)n2)C1 (configuration not stated),-1.95% (inactive)
19,CS(=O)(=O)N1CCC(C(=O)N2CCN(c3ccccc3)CC2)CC1,-0.44% (inactive)
20,COc1ccc(CC(=O)Nc2nc(-c3ccc(F)c(F)c3)cs2)cc1OC,-5.88% (inactive)
21,COC(=O)C1=C(C)N(Cc2ccccc2C(F)(F)F)C(=NCc2ccc(C(F)(F)F)cc2)NC1c1ccc(F)cc1 (configuration not stated),-3.9% (inactive)
22,O=C(NCCCNC(=O)c1ccccc1Cl)c1cnccn1,-1.92% (inactive)

row,Structure (SMILES),activation
1,CCOC(=O)N1CCN(C(=O)c2ccccc2N(Cc2ccccc2)S(=O)(=O)c2ccc(OC)cc2)CC1,-3.31% (inactive)
2,O=C(O)Cn1cnc2c(NCc3ccccc3)ncnc21,-0.517% (inactive)
3,Cn1cccc1C(=O)OCC(=O)NCCc1ccccc1,15.6% (inactive)
4,CCOC(=O)c1cccc(NC(=O)c2ccc(F)cc2F)c1,46.1% (active)
5,C[C@H]([C@@H](O)[C@@H](O)[C@@H](C)C(C)(C)C)[C@H]1CC[C@H]2C3CC[C@H]4C[C@H](OS(=O)(=O)O)[C@@H](OS(=O)(=O)O)C[C@]4(C)[C@H]3CC[C@]12C (some centres not stated),-0.623% (inactive)
6,CCCCCCCCN1C(=O)[C@@H](CC(=O)NCc2ccc(C)o2)C[C@@]2(C(=O)OC)C1=C[C@H](C(C)(C)C)O[C@@H]2C,-3.74% (inactive)
7,O=C(COC(=O)c1ccc(O)cc1O)c1ccc2c(c1)OCCO2,53.6% (active)
8,COc1ccc2nc(N3CCN(C(=O)c4ccc([N+](=O)[O-])o4)CC3)sc2c1,2.35% (inactive)
9,CCc1cccc(CC)c1N1C(=O)CC(Sc2ccccc2N)C1=O (configuration not stated),2.41% (inactive)
10,CCC(=O)Nc1ccc2nn(-c3ccc(F)cc3)nc2c1,51% (active)
11,Cc1cccc(-c2noc(-c3ccc(F)cc3)n2)c1,51% (active)
12,Cc1cccc(-c2nc3ccc(C(=O)NCCN4CCN(C)CC4)cc3nc2-c2cccc(C)c2)c1,2.48% (inactive)
13,CC(C)CC1C(=O)N(Cc2cn(CC3CCCCC3)nn2)CCS(=O)(=O)N1Cc1ccc(-c2ccc(Cl)cc2)cc1 (configuration not stated),-6.32% (inactive)
14,CCc1nc(SCC(=O)NNC(=O)c2ccc(C)cc2)c2ccccc2n1,-1.15% (inactive)
15,Cc1nc(NC(=O)C23CCC(C)(C(=O)O2)C3(C)C)sc1C (configuration not stated),-2.53% (inactive)
16,CCN(CC)CCCNC(=O)COc1ccc2oc3c(c2c1)CCCC3,-0.131% (inactive)
17,Cc1cc(OC(=O)NCCc2ccc(F)cc2)ccc1F,2.45% (inactive)
18,CCOC(=O)N1CCC(Nc2c(NCCCN3CCN(CC)CC3)c(=O)c2=O)CC1,1.91% (inactive)
19,CNC(=O)c1ccc(CN(C)C(=O)c2cc(C3CC3)nc3c2cnn3C(C)C)cc1,7.06% (inactive)
20,COC(=O)[C@]12CCCCC=C1N(Cc1cccc3ccccc13)C(=O)[C@H](CC(=O)N1CCOCC1)C2,2.09% (inactive)
21,O=C1Nc2ccccc2C1=NN=Cc1ccco1,0.126% (inactive)
